Compounds with a hit are over-represented: about 17% of the library has one in this group of screens.
DT40 TDP1 no CPT: qHTS for Inhibitors of human tyrosyl-DNA phosphodiesterase 1 (TDP1): qHTS in cells in absence of CPT. hit rate 15% among 420,000. AID 686978, 2013. DT40 Tdp1-/- hTDP1 cells, no CPT, ATP luminescence, 48 h. Potency, µM (top dose mostly 46.2 µM), without a hit: at the top dose activity change, negative = growth inhibition, usual class: inhibitors; also: % is scaled to controls: 0 for no effect and ±100 for the full control effect; nearly all actives have a fitted effect of over 55% in size
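Compound effects on proliferation are scored in DT40 Tdp1-/-;hTDP1 cells in the absence of CPT. ATP levels (CellTiter-Glo luminescence) are recorded after a ≥48 hr, 37 °C incubation.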
ClpP mod: qHTS Assay for Activators of ClpP; AID 651965, 2013; ATP-dependent Clp protease proteolytic subunit (Bacillus subtilis (strain 168)), P80244; Potency, µM (highest dose often 57.5 µM), for the others: top-dose activity change, negative = active; purified B. subtilis ClpP, FRET peptide cleavage, 20 min; hit rate 1.9% among 340,000; active = well fitted falling curve with a large enough effect; inconclusive = small, poorly fitted or top-dose-only effect; inactive = no such curve, though single readings can be large or run the other way; also: the source files actives as falling curves though it sought activators and does not explain the sign; nearly all actives have a fitted effect of over 65% in size
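Buffer: 100 mM Tris/HCl pH8, 100 mM KCl, 0.05% low protease BSA, 2.5% glycerol, 0.01% Tween-20. ClpP 10 microg/mL final; 20 min RT; delta FRET normalized to ADEP and DMSO controls.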
TDP1 block: qHTS Assay for Inhibitors of Tyrosyl-DNA Phosphodiesterase (TDP1); Tyrosyl-DNA phosphodiesterase 1 (Homo sapiens), Q9NUW8; recombinant TDP1, AlphaScreen DNA substrate cleavage; Potency, µM (titrated, usually from 130 µM), for the others: top-dose activity change, negative = inhibition, actives largely listed as inhibitors; hit rate 0.28% among 350,000; also: % is scaled to controls: 0 for no effect and ±100 for the full control effect; nearly all actives have a fitted effect of over 40% in size
Target sequence (Q9NUW8 whole entry, looked up): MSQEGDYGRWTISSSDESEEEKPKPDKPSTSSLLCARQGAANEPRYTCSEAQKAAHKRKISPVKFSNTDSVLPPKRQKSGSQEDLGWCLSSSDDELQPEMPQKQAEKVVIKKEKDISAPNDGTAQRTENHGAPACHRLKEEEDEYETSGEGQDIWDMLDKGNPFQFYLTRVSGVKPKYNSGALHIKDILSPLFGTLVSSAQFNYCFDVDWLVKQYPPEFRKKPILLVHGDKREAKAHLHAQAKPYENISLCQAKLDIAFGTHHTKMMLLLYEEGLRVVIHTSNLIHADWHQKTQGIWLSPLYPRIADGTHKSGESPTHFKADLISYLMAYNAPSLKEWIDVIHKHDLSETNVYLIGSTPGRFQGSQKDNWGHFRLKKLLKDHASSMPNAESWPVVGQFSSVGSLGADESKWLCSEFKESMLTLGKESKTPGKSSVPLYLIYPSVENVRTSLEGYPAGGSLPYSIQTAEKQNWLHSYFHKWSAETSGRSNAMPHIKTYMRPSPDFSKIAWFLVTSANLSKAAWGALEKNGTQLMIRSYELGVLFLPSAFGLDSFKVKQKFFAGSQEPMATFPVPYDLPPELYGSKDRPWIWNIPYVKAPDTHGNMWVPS
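Recombinant human Tdp1 (E. coli-expressed, 1 nM final) preincubated with compounds 15 min at room temperature, then 5'-biotin/3'-phosphotyrosine-FITC DNA substrate (15 nM final) added for 5 min. AlphaScreen beads (10 ug/ml final) added 10 min; cleavage lowers signal.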
DT40 TDP1 CPT: qHTS for Inhibitors of human tyrosyl-DNA phosphodiesterase 1 (TDP1): qHTS in cells in presence of CPT. chicken DT40 Tdp1-/-;hTDP1 cells + 20 nM CPT, ATP luminescence, 48 h. Potency, µM (series often up to 46.2 µM), without a hit: top-dose activity change, negative = growth inhibition, actives largely listed as inhibitors. hit rate 12% among 420,000. AID 686979, 2013; also: % is scaled to controls: 0 for no effect and ±100 for the full control effect; nearly all actives have a fitted effect of over 55% in size
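Chicken DT40 Tdp1-/- cells complemented with human TDP1, 400 cells/well, exposed to compounds plus 20 nM camptothecin for at least 48 h at 37 C; viability read as ATP content by CellTiter-Glo luminescence.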
The depositor's hits bear a star; u = inconclusive; x = not tested or not shown; [ ] = dose if it differs, or a comment. Unless noted, calls follow the shape of the dose curve; as a rule, active = well fitted curve in the direction sought with a large enough effect; inconclusive = small, poorly fitted or top-dose-only effect, or another doubt; inactive = no such curve, though single readings can be large; an effect the other way counts as inactive or inconclusive. Potency is read from the fitted curve at half-maximal effect.

SMILES | DT40 TDP1 no CPT | ClpP mod | TDP1 block | DT40 TDP1 CPT
CN(C(=O)C(C)(C)C)c1ccc(OCC(=O)N2CCc3ccccc3C2)cc1 | 16µM* | x | x | u
CCc1nnc2n1N=C(c1ccc(Br)cc1)CS2 | -12% | 0% | x | -4%
Cc1nn(-c2ccccc2)c(N)c1N=Nc1cccnc1 | u | -3% | 2% | u
Cc1ccc(-c2csc(NC(=O)c3cc([N+](=O)[O-])ccc3N3CCOCC3)n2)cc1 | u | 0% | 7% | u
O=C([C@@H]1CCCN1C1=NS(=O)(=O)c2ccccc21)N1CCN(c2ccccc2)CC1 | -26% | 1% | x | -21%
CCOc1ccc(-c2onc(C(F)(F)F)c2-c2cscn2)c(O)c1 | u | -2% | -4% | 11µM*
COc1ccccc1-c1cc(-n2ccnc2)ncn1 | -4% | x | x | -2%
COc1ccccc1NC(=O)C1=C(C)Nc2nnnn2C1c1cc(Br)c(O)c(OC)c1 (stereo not given) | 1% | 2% | 5% | 5%
COc1cc2c3c(c1)C1(C(=O)N3C(C)(C)C=C2C)C(C#N)=C(N)Oc2cc(O)ccc21 (stereo not given) | -6% | 1% | 9% | 5%
O=C(CN1C(=O)COc2ccccc2C1=O)c1ccc2c(c1)OCCO2 | 2% | 5% | 0% | 3%
Cc1cc(OCC(=O)NCCc2ccc(Cl)cc2)c2c(C)cc(=O)oc2c1 | 9% | u | 0% | -13%
Cc1ccc(-c2nnc3ccccc3c2C(=O)Nc2cccc(C(F)(F)F)c2)cc1 | -7% | -1% | 3% | -7%
CCCn1nc(C(=O)N(C)CC(=O)Nc2ccc(OCC)c(OCC)c2)c2ccccc2c1=O | -15% | 25µM* | 0% | -22%
CC(C)c1ccc(NC(=O)c2ccc3oc(=O)c(S(=O)(=O)c4ccc(F)cc4)cc3c2)cc1 | 7.3µM* | -9% | 5% | u
CC1CC(C)CN(C(=O)Cn2cc(C=O)c3ccccc32)C1 (stereo not given) | 13% | 1% | 0% | 0%
COc1cc(-c2cc(C)c3cccc(OC)c3n2)cc2c1OCCN(C(=O)Cn1nc(C)cc1C)C2 | -8% | x | x | 1%[9.04 µM]
O=[N+]([O-])c1nn(-c2ccc3c(c2)OCCO3)n(O)c1=Nc1ccccc1 | 23µM* | -2% | -2% | 26µM*
COc1ccc(-c2csc3ncnc(N4CCN(c5cccc(OC)c5)CC4)c23)cc1 | 18µM* | -7% | 6% | 16µM*
CCOC(=O)C1C(c2cccc([N+](=O)[O-])c2)C2C(=O)NN=C2CC1(C)O (stereo not given) | u | x | 5% | u
COC(=O)[C@]12CCCCC=C1N(CCc1ccc(OC)c(OC)c1)C(=O)[C@H](CC(=O)N1CCN(C(=O)C3CC3)CC1)C2 | -26% | 1% | x | -24%
O=C(Cn1cc(SCc2ccccc2)c2ccccc21)N1CCCCCC1 | u | -3% | 0% | u
COc1ccccc1CCNC(=O)C(=O)NCC1OCCN1S(=O)(=O)c1ccc2c(c1)OCCO2 (stereo not given) | u | 0% | -1% | u
C#CCNC(=O)C1=C[C@@H](c2ccc(C(F)(F)F)cc2)[C@H](CCCO)[C@@H](OCC)O1 | u | -2% | 3% | 23µM*
CCCCCCCCCCCCCCCCCCNC(=O)OCC(COP(=O)([O-])OCC[n+]1ccsc1)OC (stereo not given) | x | x | 6%[56.1 µM] | x
CC(=O)c1cccc(-c2ccnc3c2CC(C(=O)NCc2ccncc2)O3)c1 (stereo not given) | u | 4% | x | u
SMILES | DT40 TDP1 no CPT | ClpP mod | TDP1 block | DT40 TDP1 CPT
Cc1c(C)c(C)c2[nH]c(-c3ccc4c(c3)OCO4)nc2c1C | 18µM* | 3% | x | u
CN(C)Cc1ccccc1-c1cncnc1NCc1cccs1 | -11% | x | 4% | 1%
CCCCOP(=O)(OCCCC)C(Nc1ccccc1)c1ccc2c(c1)OCO2 (stereo not given) | 13µM* | 1% | -5% | u
O=C(CSc1nnnn1-c1ccc(F)cc1)Nc1ccc(N2CCOCC2)c(Cl)c1 | u | 0% | 6% | 15µM*
COc1ccc(F)cc1Cn1nc(C(=O)O)c2ccccc2c1=O | -30% | x | 2% | 10%
C[n+]1c2n(c3ccccc31)N=C(c1ccc(Br)cc1)CS2 | 0.52µM* | 2% | -5% | 0.65µM*
CC(C)(C)c1ccc(C(=O)NC2CCN(Cc3ccccc3)CC2)cc1 | 18µM* | -3% | x | u
O=C(c1cc2ccc3cccnc3c2[nH]1)N1CCN(c2cccc(C(F)(F)F)c2)CC1 | -26% | -4% | 8% | u
COc1ccc(-n2ncc3c(NCCC4=CCCCC4)ncnc32)cc1 | u | 4% | 5% | 16µM*
Cc1cccc(NC(=O)c2nc[nH]c2C(=O)NC[C@@H](C)O)c1 | -21% | 2% | x | 12%
CCOc1cc(C2c3c(oc4ccccc4c3=O)C(=O)N2Cc2ccc3c(c2)OCO3)ccc1O (stereo not given) | u | 0% | 5% | u
CN(C(=O)c1ccc(NC(=O)Cc2cccc(NC(=O)C3CCN(C(=O)C4CCCC4)CC3)c2)cc1)C1CC1 | u | 0% | x | 2%
COc1cc2c3c(c1)C(C)=CC(C)(C)N3C(=O)C2=O | 0.82µM* | x | 8% | 0.73µM*
Cc1cccc(OCC(=O)Nc2ccccc2N2CCN(C(=O)C(C)C)CC2)c1C | u | 24% | 0% | 21µM*
CCN1CCN(CCNC(=O)c2ccc3c(c2)N(Cc2ccc(F)cc2)C(=O)/C(=C/c2ccccc2)S3)CC1 | 8.2µM* | x | 5% | 12µM*
CC(=O)c1sc(Nc2ccc3c(c2)OCO3)nc1C | -3% | -4% | x | 11%
Cc1ccc(-c2noc(C3CCCN(C(=O)c4ccc(Cl)cc4)C3)n2)o1 (stereo not given) | 13µM* | x | 11% | u
O=C(Cn1ncc(Cl)c(Cl)c1=O)c1ccc2c(c1)OCCO2 | 23µM* | -2% | -3% | 16µM*
CCC1=C2CC[C@H]3C(=O)NC(=O)[C@H]3[C@H]2[C@@]2(C)C(=NCCc3c[nH]c4ccccc34)OC(=O)N2C1=O | x | x | 7% | x
CCOc1ccccc1CNC(=O)c1oc2c(c1C)-c1[nH]ncc1CC2 | 16µM* | -30% | 3% | 16µM*
CN(/N=C/c1c[nH]c2ccccc12)c1cnn(-c2ccc(F)c(Cl)c2)c(=O)c1Cl | 26µM* | 0% | 2% | 26µM*
CN1CCN(c2ncc3nc(-c4cn(C)c5ccccc45)c(=O)n(C[C@H]4CCCO4)c3n2)CC1 | u | x | x | 21µM*
COc1ccc(NC(=O)C2CC(=O)N(c3ccccc3Cl)C2)c(OC)c1 (stereo not given) | -8% | x | 2% | -22%
COc1ccc(Nc2ncnc3scc(-c4ccc(OC)cc4)c23)cc1 | 4.6µM* | -29% | -3% | 2.9µM*
CCN(CC)S(=O)(=O)c1cc(NC(=O)CNc2cccc(S(=O)(=O)N3CCCC3)c2)ccc1C | 2.6µM* | -5% | 1% | 3.3µM*
CCOC(=O)N1CCN(C(=O)CSCC(=O)N=c2sc3ccccc3n2C)CC1 | u | -2% | -1% | 16µM*

Compound activity deposited in PubChem BioAssay by National Center for Advancing Translational Sciences (NCATS).
